Source: PubChem (several laboratories)
VLA-4 inh – inhibition in a human VLA-4 binding assay | P13612 | inhibition, % (about 7 µM as worked out from the volumes in the protocol) | VLA-4 expressing cells, ligand binding flow cytometry | AID 2557 | 0.2% of 330,000 active; in the data active = inhibition above about 50%
A3G deaminase – blocks human APOBEC3G single-stranded DNA deamination; Q9HC16; recombinant A3G, ssDNA deamination FAM/TAMRA fluorescence; inhibition, % at 20 µM; 0.28% of 330,000 active;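 active = inhibition of at least 40% at 20 µM, with no more than 30% in the related APOBEC3A deaminase screen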
Target sequence (Q9HC16 whole entry, looked up): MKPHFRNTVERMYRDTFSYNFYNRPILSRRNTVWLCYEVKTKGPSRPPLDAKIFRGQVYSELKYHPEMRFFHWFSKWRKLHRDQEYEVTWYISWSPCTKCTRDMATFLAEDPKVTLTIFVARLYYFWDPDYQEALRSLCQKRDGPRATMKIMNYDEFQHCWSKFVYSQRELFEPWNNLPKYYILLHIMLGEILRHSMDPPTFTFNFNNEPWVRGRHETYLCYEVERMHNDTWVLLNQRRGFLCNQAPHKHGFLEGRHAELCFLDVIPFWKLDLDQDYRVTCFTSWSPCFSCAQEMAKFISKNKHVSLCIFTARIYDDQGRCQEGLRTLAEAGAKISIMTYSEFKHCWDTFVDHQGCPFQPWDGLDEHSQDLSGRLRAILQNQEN
GRK2 inh – blocks RNA aptamer binding to human GRK2; 0.59% of 330,000 active; bead flow cytometry, FAM-aptamer displacement from GRK2; inhibition of aptamer binding, % at 10 µM;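 active = inhibition of aptamer binding above 40%, roughly 3 SD of noise, on plates passing a quality check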;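 note: median bead fluorescence of bound FAM aptamer so fluorescent compounds give negative values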
APOBEC3A inh – human APOBEC3A DNA deaminase inhibition; recombinant A3A, FAM/TAMRA ssDNA deamination fluorescence; inhibition, % at 20 µM; 0.41% of 330,000 active; AID 493011;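 active = at least 40% inhibition at 20 µM here, with at most 30% in a related deaminase screen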
Target sequence (P31941 whole entry, looked up): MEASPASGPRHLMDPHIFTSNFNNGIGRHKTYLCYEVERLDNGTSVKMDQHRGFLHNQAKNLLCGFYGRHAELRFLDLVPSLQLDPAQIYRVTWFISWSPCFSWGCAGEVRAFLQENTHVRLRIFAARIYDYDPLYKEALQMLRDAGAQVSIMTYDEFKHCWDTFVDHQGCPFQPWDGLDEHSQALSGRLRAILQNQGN
Large screens that a line does not name were inactive. In the library only some 1.4% were active in any assay of this set; here they are far more common.

CCc1cccc(CC)c1NC(=O)COC(=O)c1cccc(-c2ccc(OC(C)=O)cc2)c1	GRK2 inh 100
N#C/C(=C\c1c(N2CCOCC2)nc2ccccn2c1=O)C(=O)NC1CCS(=O)(=O)C1 (stereo not drawn)	none
CCC(=O)Nc1cc(=O)[nH]c2ncnn12	none
Oc1ccc(N=Nc2ccc3c(c2)OCO3)c2ccccc12	GRK2 inh 78
CCN(CC)S(=O)(=O)c1ccc(Cl)c(NC(=O)COC(=O)/C=C/c2ccc(O)c(OC)c2)c1	GRK2 inh 100
COc1ccc(S(=O)(=O)Nc2ccc(NC(C)=O)cc2)cc1Br	none
Cc1cc(-c2ccc(N=Nc3c(S(=O)(=O)O)cc4cc(S(=O)(=O)O)cc(N)c4c3O)c(C)c2)ccc1N=Nc1c(S(=O)(=O)O)cc2cc(S(=O)(=O)O)cc(N)c2c1O	GRK2 inh 98
Cc1ccc(C(=O)/C=C/C(=O)c2ccc(C)cc2)cc1	VLA-4 inh 69
COc1ccc(N(CC(=O)Nc2cccc(C)c2)S(=O)(=O)c2c(C)n[nH]c2C)cc1	none
O=C1[C@@H](Oc2ccccc2)[C@@H](c2ccccc2)N1c1ccccc1	GRK2 inh 41 (no result: VLA-4 inh)
O=C(CNC(=O)c1ccco1)OCc1ccccc1Cl	none
CC(CNC(=O)C1CCCN(S(=O)(=O)N2CCOCC2)C1)c1ccccc1 (stereo not drawn)	none
COc1cc(/C=C(\C#N)C(=O)Nc2ccc(C(=O)O)cc2)ccc1OC(=O)c1cccc(F)c1	GRK2 inh 42
O=C(c1ccccc1)c1ccc2cc(O)ccc2c1	GRK2 inh 67
CCOC(=O)CN1C(=O)C2(OCCCO2)c2ccccc21	none
C/C(=N\NC(=O)CCCOc1ccc(Cl)cc1C)c1ccc(C)o1	GRK2 inh 90
CCN1C(=O)Cc2cc(S(=O)(=O)N3CCOCC3)ccc21	none
CCN(CC)C(=O)[C@H]1CC(CC(=O)NCC23CC4CC(CC(C4)C2)C3)C(=O)N2CCc3c([nH]c4ccc(OC)cc34)[C@]12C (stereo partly drawn)	GRK2 inh 44 (no result: VLA-4 inh)
O=S(=O)(Cc1ccccc1)Nc1ccc(S(=O)(=O)NCC2CCCO2)cc1 (stereo not drawn)	none
CSc1ccccc1NC(=O)Cn1nnc(-c2ccc(S(C)(=O)=O)cc2)n1	none
COc1ccccc1CNC(=O)/C=C/c1ccc(S(=O)(=O)NCc2ccco2)cc1	GRK2 inh 62
O=C(NCCN1C(=O)S/C(=C\c2cccs2)C1=O)c1ccco1	none
Cc1cnc(SCc2ccc(Cl)cc2Cl)[nH]c1=O	none
O=C(O)c1cc(-n2cccc2)ccc1N1CCOCC1	none
Cc1ccc(S(=O)(=O)N2CCCCC2C(=O)O)s1 (stereo not drawn)	none
Oc1ccccc1N=Nc1nc(-c2ccccc2)c(-c2ccccc2)[nH]1	VLA-4 inh 90
CCCCNC(=O)c1ccc(Cn2c(=S)[nH]c3c([nH]c4ccc(OC)cc43)c2=O)cc1	none
COc1ccc2c(CC(=O)OCC(=O)Nc3ccc(C)cc3)coc2c1	GRK2 inh 44
O=C(O)c1cc(O)c2c(c1)[C@@H]([C@H]1c3cc(C(=O)O)cc(O)c3C(=O)c3c(O[C@@H]4O[C@H](CO)[C@@H](O)[C@H](O)[C@H]4O)cccc31)c1cccc(O[C@@H]3O[C@H](CO)[C@@H](O)[C@H](O)[C@H]3O)c1C2=O	GRK2 inh 100
CCc1noc(C)c1C(=O)Nc1cc(Cl)ccc1-n1cncn1	none
CN(CC(=O)Nc1ccc(N2CCOCC2)cc1)CC(=O)Nc1ccc(C(F)(F)F)cc1	none
O=C(Cn1cc([N+](=O)[O-])cn1)N1CCCc2ccccc21	none
COc1ccc([N+](=O)[O-])cc1NC(=O)Cc1noc2ccc(C)cc12	none
CCCCCCC(=O)N(O)C1CC(=O)N(c2ccc(Cl)cc2)C1=O (stereo not drawn)	A3G deaminase 41
Cc1ccc2oc(-c3ccc(NC(=O)c4ccncc4)cc3O)nc2c1	none
CCOC(=O)C1=CN(Cc2ccco2)S(=O)(=O)N(C)C1CC (stereo not drawn)	none (no result: VLA-4 inh)
CCCCC[C@@H]1C=C(C(=O)O)[C@H](c2ccc(Cl)c(Cl)c2)N1S(=O)(=O)c1ccc(C)cc1	none
COCCN(C(=O)COC(=O)c1cc2c(s1)CCC2)c1c(N)n(Cc2ccccc2)c(=O)[nH]c1=O	GRK2 inh 98
N#Cc1c(NC(=O)C2CC=CCC2C(=O)O)sc2c1CCCCCC2 (stereo not drawn)	GRK2 inh 73
Fc1ccc(N=c2ssnc2Cl)c(F)c1	A3G deaminase 74
C=CCn1c(=O)/c(=C2/Sc3ccccc3N2CC)s/c1=C1/C(=O)NN=C1C	GRK2 inh 42
COC(=O)c1ccc(=O)c2nc3/c(=C/O)c(O)cc(=O)c3[nH]c12	GRK2 inh 67 (no result: A3G deaminase, APOBEC3A inh)
Cc1cc(C)c2nc(N3CCN(C)CC3)c(C#N)cc2c1	none
COc1ccc(NC(=O)/C(C#N)=C/c2ccc(Sc3nncn3C)c([N+](=O)[O-])c2)cc1	VLA-4 inh 52
CCn1c(-c2ccc3ncccc3c2)n[nH]c1=S	none
Cc1ccc(-c2onc3ccc(C4(C)OCCO4)cc23)cc1	none
O=C(CO/N=C/c1ccc(OC(F)F)cc1)N1CCc2ccccc21	GRK2 inh 100
N#C/C(=C\c1cccc([N+](=O)[O-])c1)c1nnc2n1CCCCC2	GRK2 inh 100
Cc1cc(CN(C)Cc2c(C(=O)N3CCCCCCC3)nc3ccc(Cl)cn23)n[nH]1	none
OCC1OC(Oc2cccc3ccccc23)C(O)C(O)C1O (stereo not drawn)	none
COCCn1cnc2cc(C)c(C)cc21	none
CCN(CC)C(=O)[C@H]1C[C@H](CC(=O)NC(C)(C)C)C(=O)N2CCc3c([nH]c4cc(CCC(=O)N(C)C)ccc34)[C@]12C	GRK2 inh 50 (no result: VLA-4 inh)
Oc1cc2c(cc1O)[C@H]1c3ccc(O)c(O)c3OC[C@@]1(O)C2	A3G deaminase 59
O=C(NNC(=S)Nc1ccccc1)c1cc(Br)ccc1Cl	GRK2 inh 46
O=C1c2c(O)ccc(O)c2C(=O)c2c(NCCNCCO)ccc(NCCNCCO)c21	GRK2 inh 99
N#C/C(=C\Nc1ccc(F)c(Cl)c1)S(=O)(=O)c1ccccn1	none
COc1cc(/C=C/C(=O)OCC(=O)Nc2cc(S(=O)(=O)N(C)C)ccc2Cl)ccc1O	none
Cc1cc(O)c2c(c1O)C(=O)[C@]13C(=C2O)C(=O)[C@@H]2[C@@H](O)[C@H]1[C@@H]1[C@H](O)[C@H]3C(=O)C3=C(O)c4c(O)cc(C)c(O)c4C(=O)[C@]312	GRK2 inh 72
Cc1cc(Br)ccc1NC(=O)CNC(=O)Cn1ncc(Cl)c(Cl)c1=O	VLA-4 inh 50
CCOC(=O)C1=C(C)N(CCCCCC(=O)O)C(=O)NC1c1ccc(Cl)cc1 (stereo not drawn)	none
Cc1cccn2c(=O)c(/C=N/O)c(N3CCCC3)nc12	none
CCn1nnnc1NC(=O)c1cc(Cl)c(OC)c(Cl)c1	VLA-4 inh 52
Clc1ccc(N=c2ssnc2Cl)cc1	A3G deaminase 76
CS(=O)(=O)Nc1ccccc1C(=O)Nc1cc(Cl)cc(Cl)c1	GRK2 inh 99
Cc1nnc(N/N=C\c2ccc(-c3cccc(C(=O)O)c3)o2)n1N	GRK2 inh 88
